Source: PubChem (National Center for Advancing Translational Sciences (NCATS))
An excerpt weighted towards active compounds, which were near 15% of everything screened.
ALOX12 inh: inhibitors of human 12S-lipoxygenase ALOX12 | Potency, µM (series often up to 108 µM), inactives show at the top dose activity change, negative = inhibition, actives largely listed as inhibitors | P18054 | purified 12hLO, xylenol orange hydroperoxide absorbance | 580,000 tested, 1.1% active
Target sequence (P18054 whole entry, looked up): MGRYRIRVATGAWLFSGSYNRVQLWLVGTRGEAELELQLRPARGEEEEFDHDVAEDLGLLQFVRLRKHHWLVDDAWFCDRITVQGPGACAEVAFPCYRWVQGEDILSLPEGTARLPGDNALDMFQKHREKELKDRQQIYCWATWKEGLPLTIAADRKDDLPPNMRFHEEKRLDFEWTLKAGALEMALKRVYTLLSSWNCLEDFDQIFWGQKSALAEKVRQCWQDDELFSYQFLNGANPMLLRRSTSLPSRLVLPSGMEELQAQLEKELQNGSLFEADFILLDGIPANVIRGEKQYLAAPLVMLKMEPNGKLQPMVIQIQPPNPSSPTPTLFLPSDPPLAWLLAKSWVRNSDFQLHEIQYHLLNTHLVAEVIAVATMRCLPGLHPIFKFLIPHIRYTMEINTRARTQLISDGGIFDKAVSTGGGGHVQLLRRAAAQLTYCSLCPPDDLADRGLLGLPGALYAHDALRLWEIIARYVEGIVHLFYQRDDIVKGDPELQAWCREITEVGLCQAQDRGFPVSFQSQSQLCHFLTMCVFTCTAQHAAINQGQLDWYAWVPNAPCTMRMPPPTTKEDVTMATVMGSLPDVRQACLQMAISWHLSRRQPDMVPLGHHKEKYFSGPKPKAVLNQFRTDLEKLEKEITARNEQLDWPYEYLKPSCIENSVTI
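Purified human 12hLO at 150 nM in 25 mM Hepes, 0.01% Triton X-100, pH 7.0, preincubated 15 min at room temperature with compound. Reaction started with 40 uM arachidonic acid, 30 min at room temperature. Hydroperoxide measured by Fe-xylenol orange, 573/405 nm absorbance ratio.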
DT40 TDP1 no CPT: qHTS for Inhibitors of human tyrosyl-DNA phosphodiesterase 1 (TDP1): qHTS in cells in absence of CPT. 420,000 tested, 15% active. Potency, µM (doses to about 46.2 µM), inactives show top-dose activity change, negative = growth inhibition, most hits filed as inhibitors. DT40 Tdp1-/- hTDP1 cells, no CPT, ATP luminescence, 48 h; note: nearly all actives have a fitted effect of over 55% in size
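Chicken DT40 Tdp1-/- cells stably complemented with human TDP1 were seeded at 400 cells/well with DMSO in place of 20 nM camptothecin. After compound pinning, cells grew at least 48 hr at 37 °C; viability read by CellTiter-Glo luminescence.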
Gal4-VP16 FLuc: counter-screen for ROR gamma inhibitors: Gal4-VP16 reporter. Potency, µM (doses to about 53.6 µM), for the others: at the top dose activity, negative = inhibition, hits mostly inhibitors. Drosophila S2 Gal4-VP16 UAS-luciferase, luminescence, 20 h. AID 2546. 310,000 tested, 3.5% active;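 note: Gal4-VP16 expression switched on by copper sulfate through the metallothionein promoter; nearly all actives have a fitted effect of over 50% in size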
TDP1 cell CPT: DT40-hTDP1 cell growth loss with CPT; AID 686979; Potency, µM (titrated, usually from 46.2 µM), inactives show top-dose activity change, negative = growth inhibition, actives largely listed as inhibitors; chicken DT40 Tdp1-/-;hTDP1 cells + 20 nM CPT, ATP luminescence, 48 h; 420,000 tested, 12% active; note: nearly all actives have a fitted effect of over 55% in size
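Cell growth measured by CellTiter-Glo luminescence after a minimum 48 h, 37 C compound exposure with 20 nM CPT in Tdp1-knockout DT40 cells stably expressing hTDP1, seeded 400/well; qHTS titration format.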
ELG1 DNA repair: ELG1-dependent DNA repair inhibition; HEK293T ELG1-luciferase reporter, luminescence, 16 h; DNA damage induced by 5-fluorouridine; 330,000 tested, 2.3% active; Potency, µM (top dose mostly 46.1 µM), without a hit: at the highest dose activity change, negative = inhibition, actives largely listed as inhibitors; AID 504467; note: nearly all actives have a fitted effect of over 55% in size
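Overnight (16 hr) co-exposure of 2,000 cells/well to 5-fluorouridine and compound at 37 °C preceded detection. Luciferase was quantified via ONE-Glo luminescence; loss of signal denotes inhibition.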
RORgamma inh: ROR gamma (mouse) transcription inhibition. P51450. Drosophila S2 Gal4-RORgamma UAS-luciferase reporter, 20 h. 310,000 tested, 5.4% active. Potency, µM (doses to about 53.6 µM), for inactives: top-dose activity change, negative = inhibition, most hits filed as inhibitors; note: nearly all actives have a fitted effect of over 60% in size
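In this cell-based reporter format, copper sulfate (700 uM final) drives Gal4–ROR gamma fusion expression from a metallothionein promoter in Drosophila Schneider cells; compounds preincubated 1 hr, reporter read after 20 hr at ambient temperature.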
Starred values were filed as active, the others as inactive; ? = inconclusive; / = no result shown; [ ] = another dose, or the depositor's remark. Calls come from the whole dose curve; as a rule, active = well fitted curve in the direction sought with a large enough effect; inconclusive = small, poorly fitted or top-dose-only effect, or another doubt; inactive = no such curve, though single readings can be large; an effect the other way counts as inactive or inconclusive. % is set by controls: 0 for no effect and ±100 for the full control effect; potency is the fitted concentration of half-maximal effect.

SMILES | ALOX12 inh | DT40 TDP1 no CPT | Gal4-VP16 FLuc | TDP1 cell CPT | ELG1 DNA repair | RORgamma inh
CN1CCN(c2ccc(CNC(=O)C3Cc4c(-c5ccccc5)ccnc4O3)cc2)CC1 (centres undefined) | 3% | ? | / | ? | / | /
CC(C)CC1(C)OCC(CN2CCCCC2)O1 (centres undefined) | -15% | / | / | / | / | /
COc1cc2ccccc2cc1C(=O)N(CCN(C)C)c1nc2c(C)cccc2s1 | ? | 23µM* | 0% | 16µM* | -7% | -3%
COc1ccc(Nc2oc(-c3ccc(OC)cc3)nc2C#N)cc1 | 431% | -28% | -2% | 6% | ? | -2%
O=C(Nc1ccc(Oc2ccccc2)cc1)N[C@H]1CO[C@H]2[C@@H]1OC[C@@H]2Nc1nccc(-c2cccc(F)c2)n1 | -12% | / | / | / | / | /
Cc1ccc(C(=O)CSc2ncnc3sc4c(c23)CCCC4)cc1 | 11% | 21µM* | 2% | ? | 11% | ?
Cc1cccc(NC(=S)NCc2ccc3c(c2)OCO3)c1 | ? | -13% | 16µM* | 1% | 7% | 11µM*
Cc1cc(C(=O)N/N=C/c2c(CO)cnc(C)c2O)c2ccccc2n1 | 1% | ? | -2% | ? | -7% | -41%
Cc1sc(NC(=S)NC(=O)c2ccc(C(C)(C)C)cc2)c(C#N)c1C | ? | -21% | 11µM* | ? | ? | 0.56µM*
CN(Cc1ccccc1)C(=O)CC(c1ccccc1)c1cc(Cl)ccc1O (centres undefined) | -17% | 21µM* | 0% | 23µM* | -23% | ?
NC(c1csc(Nc2nncc3ccccc23)n1)c1ccccc1Cl (centres undefined) | ? | 15µM* | / | 29µM* | / | /
CN(CC(=O)Nc1ccc2c(c1)OCO2)Cc1cccs1 | -7% | / | / | / | / | /
CCn1c(=O)c(CCC(=O)N2CCN(c3ccccn3)CC2)c(C)c2c(C)nn(-c3ccccc3)c21 | -1% | 21µM* | 1% | 16µM* | 16µM* | -17%
C(#Cc1ccccc1)C[N+]1(CC#Cc2ccccc2)CCCC1 | 41% | 1µM* | -23% | 1.8µM* | ? | ?
N#C/C(=C/c1cccc(OCc2ccccc2)c1)c1nc2ccccc2[nH]1 | -37% | / | / | / | / | /
CCOC(=O)c1c(NC(=O)CC2Nc3ccccc3NC2=O)sc(C)c1C (centres undefined) | 66% | 18µM* | -3% | 8.2µM* | ? | 11%
COc1ccc(C2SCCN2C(=S)Nc2cccc(Cl)c2)cc1 (centres undefined) | -27% | 16µM* | ? | ? | 1% | ?
O=C(COc1ccc(-c2nnco2)cc1)c1ccc(F)c(F)c1 | -18% | / | / | / | / | /
COC(=O)[C@@]12C[C@@H](CC(=O)NCc3ccccc3)C(=O)N(Cc3ccco3)C1=CCC(C)(C)C2 | 2% | ? | / | 18µM* | / | /
CNC(=O)[C@H]1C[C@H](Oc2cccnc2)CN1S(=O)(=O)c1ccccc1 | 37% | / | / | / | / | /
COCCc1noc([C@@H]2CN(C3CCCCCC3)C[C@H]2CO)n1 | 46% | / | / | / | / | /
CN(C)c1ccc(/C=C2\C(=O)/C(=C/c3ccc(N(C)C)cc3)c3ccccc32)cc1 | / | 7.1µM* | / | ? | / | /
Cc1ccc(-n2nc(C)c3c(C(=O)NC4CCN(Cc5ccccc5)CC4)cc(C)nc32)cc1 | 7.1µM* | / | / | / | / | /
Cc1cccc(N2CCN(c3nc4ccccc4n4cnnc34)CC2)c1C | ? | ? | 14% | 26µM* | 13% | -21%
Cc1ccccc1-n1nnnc1SCC(=O)N(Cc1ccco1)C1=CCCCC1 | 8.9µM* | / | / | / | / | /
SMILES | ALOX12 inh | DT40 TDP1 no CPT | Gal4-VP16 FLuc | TDP1 cell CPT | ELG1 DNA repair | RORgamma inh
COc1ccccc1OCCn1c(=O)sc2ccccc21 | -24% | -9% | 4% | -27% | 23% | 22%
CCc1ccc(OCCCOc2ccccc2/C=N/NC(=O)c2cccc(Cl)c2)cc1 | -3% | / | / | / | / | /
c1ccc(-c2noc(-c3ccc4ccccc4c3)n2)cc1 | 7% | -9% | 25µM* | -12% | ? | 3.5µM*
O=C(CN1C(=O)NC2(CCCc3ccccc32)C1=O)c1ccc(Br)cc1 (centres undefined) | ? | 13µM* | / | ? | 1% | /
CC(C)(C)c1ccc(OCCn2nc(C(=O)O)c3ccccc3c2=O)cc1 | 17% | 21µM* | ? | 16µM* | 16% | 22%
CC(=O)Nc1ccc(S(=O)(=O)Oc2ccccc2N2C(=O)C3C4CCC(C4)C3C2=O)cc1 (centres undefined) | -56% | -10% | 2% | 8% | ? | 39%
CCCSc1oc(-c2cccs2)nc1S(=O)(=O)c1ccc(C)cc1 | 6% | ? | / | 18µM* | / | /
Cc1ccc(-c2nn(-c3ccccc3)cc2C(=O)N2CCN(c3ccccn3)CC2)cc1 | -5% | 29µM* | ? | ? | ? | ?
C=CCn1c(O)c(N=NC(=S)Nc2ccc(OC)cc2)c2ccccc21 | 5% | 4.6µM* | 4µM* | 3.7µM* | ? | 3.2µM*
COc1cccc(C(=O)N/N=C(\C)CC(=O)Nc2ccc(N(C)C)cc2)c1 | 7% | -2% | 1% | 0% | 29% | -30%
COc1ccc(-c2nc(Cn3c(SCc4ccccc4F)nc4ccncc43)c(C)o2)cc1 | 15% | 15µM* | -2% | ? | 1% | -40%
O=C1CC2(CCCCC2)CC(=O)O1 | -1% | / | / | / | / | /
CSc1ccc(CCNC(=O)c2cc3n(n2)CCCN(Cc2ccc(C)cc2)C3=O)cc1 | 4% | ? | / | 5.8µM* | / | /
CCc1ccc(-n2cc(C(=O)N3CCC(NC(=O)OC(C)(C)C)CC3)nn2)cc1 | 25% | / | / | / | / | /
O=C([C@@H]1C[C@H](Oc2ccccc2)CN1C(=O)C1(c2ccccc2)CC1)N1CCCC1 | 14% | / | / | / | / | /
COc1ccc(-c2nn(Cc3nc(-c4ccc(Br)cc4)no3)c(=O)c3ccccc23)cc1 | -6% | / | / | / | / | /
CN(C)CC(=O)N1Cc2ccccc2CC2(CCCCN2Cc2ccccc2)C1 (centres undefined) | 2%[6.33 µM] | / | / | / | / | /
Cc1ccc(NC(=O)C2CCN(C(=O)C(C)(C)C)CC2)cc1S(=O)(=O)N1CCCCC1 | -8% | / | / | / | / | /
CCN(CC(=O)Nc1ccc(S(=O)(=O)N2CCCC2)cc1)Cc1ccccc1 | -17% | ? | / | 16µM* | -15% | /
Cc1n(Cc2ccccc2)c2ccccc2[n+]1Cc1ccccc1 | -22% | 0.73µM* | ? | 1.2µM* | ? | -20%[1.91 µM]
COc1ccc(OC)c(CCNC(=O)CS(=O)(=O)Cc2nc(-c3ccccc3Cl)oc2C)c1 | 3% | ? | 4% | ? | 21µM* | 10%
Cc1nc2n(c1C(=O)Nc1cc(-c3ccc(F)cc3)[nH]n1)CCC(Nc1ccc(F)cc1)C2 (centres undefined) | 41% | / | / | / | / | /
